Laboratory results: PubChem BioAssay (EPA / NIEHS)
Active and inactive are the calls of the source. Rule for the calls: active = hit-call score of the fitted dose curve at least 0.9, where 1 is the maximum; inactive = score below 0.9.

Read-out: Intercellular Adhesion Molecule 1 (ICAM1), ICAM1 (gene 3383)
Experiment: BSK_hDFCGF_ICAM1: BioMAP Diversity Plus: hDFCGF Assay for Intercellular Adhesion Molecule 1 (ICAM1) Biomarker Activity (AID 2284287)
Conditions: primary human foreskin fibroblasts
How it was run: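 ICAM-1 ELISA readout 24 h after dosing, DMSO as baseline, in human dermal foreskin fibroblast cultures. Cytotoxicity checked in parallel wells by SRB staining (0.1% SRB, 10% TCA fixation, 560 nm).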

Compound | outcome
OCCCCO | inactive
O=C(Cc1ccccc1)OCCc1ccccc1 | inactive
CCCCOC(=O)COC(=O)c1ccccc1C(=O)OCCCC | inactive

Read-out: TIMP metallopeptidase inhibitor 2 (TIMP2), TIMP2 (gene 7077)
Experiment: BSK_hDFCGF_TIMP2: BioMAP Diversity Plus: hDFCGF Assay for TIMP metallopeptidase inhibitor 2 (TIMP2) Biomarker Activity (AID 2284289)
Conditions: primary human foreskin fibroblasts
How it was run: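 Primary human foreskin fibroblasts in the hDFCGF system, dosed for 24 h; TIMP-2 level measured by ELISA, fitted in the positive direction against DMSO; cytotoxicity checked in parallel by sulforhodamine B total protein staining.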

Compound | outcome
OCCCCO | inactive
O=C(Cc1ccccc1)OCCc1ccccc1 | inactive
CCCCOC(=O)COC(=O)c1ccccc1C(=O)OCCCC | inactive

Read-out: Thrombomodulin, THBD (gene 7056)
Experiment: BSK_LPS_Thrombomodulin: BioMAP Diversity Plus: LPS Assay for Thrombomodulin Biomarker Activity (AID 2284296)
Conditions: not given
How it was run: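 Thrombomodulin on the surface of LPS-activated endothelial/PBMC co-cultures was quantified by ELISA at 24 hours post-dosing, with DMSO as baseline. Parallel SRB total-protein staining flagged overt cytotoxicity.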

Compound | outcome
OCCCCO | inactive
O=C(Cc1ccccc1)OCCc1ccccc1 | inactive
CCCCOC(=O)COC(=O)c1ccccc1C(=O)OCCCC | inactive [primary human HUVEC with PBMC]

Tested on: not listed separately
Experiment: IUF_NPC2c_oligodendrocyte_migration_120hr: Leibniz Research Institute for Environmental Medicine (IUF) 120-hour Neural Progenitor Cell Migration Assay for Oligodendrocyte Migration (NPC2c) (AID 2284297)
Conditions: not given
How it was run: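 Human fetal cortex-derived neural progenitor spheres (0.3 mm) were plated on poly-D-lysine/laminin in N2 differentiation medium and exposed to 7 concentrations for 120 h, with half-medium renewal at day 3. Oligodendrocyte migration distance was normalized to radial glia migration, relative to DMSO.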

Compound | outcome
Cc1cc(C(F)(C(F)(F)F)C(F)(F)F)ccc1NC(=O)c1cccc(I)c1C(=O)NC(C)(C)CS(C)(=O)=O | inactive
Cc1ccccc1OP(=O)(Oc1ccccc1C)Oc1ccccc1C | inactive
O=S1OC[C@@H]2[C@H](CO1)[C@]1(Cl)C(Cl)=C(Cl)[C@@]2(Cl)C1(Cl)Cl (some centres undefined) | inactive
CS(=O)(=O)c1ccc(C(=O)C2C(=O)CCCC2=O)c(Cl)c1COCC(F)(F)F | inactive
CC(C)[C@@H](Nc1ccc(C(F)(F)F)cc1Cl)C(=O)OC(C#N)c1cccc(Oc2ccccc2)c1 (some centres undefined) | inactive
CCOCn1c(-c2ccc(Cl)cc2)c(C#N)c(Br)c1C(F)(F)F | inactive
CNC(=O)CSP(=O)(OC)OC | inactive
OC(Cc1ccccc1Cl)(Cn1[nH]cnc1=S)C1(Cl)CC1 (centres undefined) | inactive
CC1(C)[C@H](C(=O)O[C@H](C#N)c2cccc(Oc3ccccc3)c2)[C@@H]1/C=C(\Cl)C(F)(F)F | inactive

Tested on: not listed separately
Experiment: IUF_NPC2a_radial_glia_migration_120hr: Leibniz Research Institute for Environmental Medicine (IUF) 120-hour Neural Progenitor Cell Migration Assay for Radial Glia Migration (NPC2a) (AID 2284298)
Conditions: not given
How it was run: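 Single 0.3 mm primary human fetal-cortex (GW 16-19) NPC spheres were plated on poly-D-lysine/laminin in N2 differentiation medium and exposed from day 0 for 120 h, half-medium refreshed day 3. Migration distance came from Hoechst nuclei-density imaging, relative to DMSO.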

Compound | outcome | AC50
Cc1cc(C(F)(C(F)(F)F)C(F)(F)F)ccc1NC(=O)c1cccc(I)c1C(=O)NC(C)(C)CS(C)(=O)=O | inactive | 
Cc1ccccc1OP(=O)(Oc1ccccc1C)Oc1ccccc1C |  | 10 µM (active)
O=S1OC[C@@H]2[C@H](CO1)[C@]1(Cl)C(Cl)=C(Cl)[C@@]2(Cl)C1(Cl)Cl (some centres undefined) | inactive | 
CS(=O)(=O)c1ccc(C(=O)C2C(=O)CCCC2=O)c(Cl)c1COCC(F)(F)F | inactive | 
CC(C)[C@@H](Nc1ccc(C(F)(F)F)cc1Cl)C(=O)OC(C#N)c1cccc(Oc2ccccc2)c1 (some centres undefined) | inactive | 
CCOCn1c(-c2ccc(Cl)cc2)c(C#N)c(Br)c1C(F)(F)F |  | 63.4 µM (active)
CNC(=O)CSP(=O)(OC)OC | inactive | 
OC(Cc1ccccc1Cl)(Cn1[nH]cnc1=S)C1(Cl)CC1 (centres undefined) |  | 43 µM (active)
CC1(C)[C@H](C(=O)O[C@H](C#N)c2cccc(Oc3ccccc3)c2)[C@@H]1/C=C(\Cl)C(F)(F)F | inactive | 

Tested on: not listed separately
Experiment: IUF_NPC2a_radial_glia_migration_72hr: Leibniz Research Institute for Environmental Medicine (IUF) 72-hour Neural Progenitor Cell Migration Assay for Radial Glia Migration (NPC2a) (AID 2284299)
Conditions: not given
Description: IUF_NPC2-5 is a cell-based, multiplexed assay that uses hNPC, a human primary neural progenitor cells, with measurements taken at 72 or 120 hours after chemical dosing in a 96-well plate. Human neural progenitor cells (hNPC) are generated from human fetal brain cortex at gestational week (GW) 16-19. In the neural progenitor cell migration and differentiation assay (NPC2-5), hNPCs grown as spheres are plated on an extracellular matrix and migrate and differentiate out of the sphere core. The processes radial glia migration, neuronal and oligodendrocyte migration as well as neuronal differentiation, neuronal morphology and oligodendrocyte differentiation are studied using automated phase contrast imaging and automated fluorescence imaging in combination with high content image analysis. In parallel, the cell viability is assessed using an alamar blue viability assay and the cytotoxicity using a lactate dehydrogenase dependent membrane integrity assay.IUF_NPC2a_radial glia_migration_72hr is one of 12 assay components measured from the IUF_NPC2-5 assay. The migration distance of radial glia at 72 hr is assessed in um from the edge of the sphere core to the edge of the migration area based on brightfield images of each well. Therefore, each plate is scanned using a high content imaging device. Images are exported and the migration distance is measured manually in four directions using ImageJ. The mean of four measures per well is used as raw data input.Data from the IUF_NPC2a_radial_glia_migration_72hr component was analyzed at the endpoint IUF_NPC2a_radial_glia_migration_72hr in the positive analysis fitting direction relative to DMSO as the negative control and baseline of activity. Using a type of migration reporter, gain or loss-of-signal activity can be used to understand developmental effects.
Culture protocol: After the cell expansion period the cells are cultured for up to four weeks in which they are passaged every week as described in 3.6. Between one to three days after passaging spheres at a size of 0.3 mm are picked for the test method. For the assessment of neural progenitor cell migration and differentiation, the spheres are plated on poly-D-lysine/laminin coated 96-well flat bottom plates in differentiation medium (N2) to initiate migration and differentiation. Thereby one 0.3 mm big sphere is plated in the middle of a well. The differentiation medium consists of DMEM and Ham's F12 at a ratio of 3 to 1 supplemented with 1% N2 and 1% penicillin and streptomycin. Within 5 days NPCs radially migrate out of the sphere core and differentiate into radial glia cells (nestin positive), neurons (TUBB3 positive), oligodendrocytes (O4 positive) and astrocytes (GFAP positive). Cultivation during the test method is performed at 37C and 5% CO2 at a ph of 7.2-7.6.Exposure: 0.3 mm big hNPC are plated in the already prepared test conditions. Exposure starts at day 0 of differentiation and is continued over five days of differentiation until the experiment is terminated. Cells are fed with fresh medium at day 3 of differentiation. Therefore, half of the test condition solution (e.g. solvent control or compound dilution) is replaced by freshly prepared test condition solution.Test Method: Migration distance and cytotoxicity is determined after 72 hours based on brightfield images of each well. The assay is terminated by the assessment of cell viability and cytotoxicity as well as cell fixation after 120 h. Immunocytochemistry is performed for Hoechst positive nuclei, TUBB3 positive neurons and O4 positive oligodendrocytes. On the ICC images, migration after 120 hours, neuronal and oligodendrocyte number, neuronal morphology and neuron/oligodendrocyte specific migration is assessed. immunocytochemical staining (ICC) generates an image for each sphere. The plates are scanned using an automated high content imaging device and all nuclei and their positions are determined automatically based on their intensity and size. […]

Compound | outcome | AC50
Cc1cc(C(F)(C(F)(F)F)C(F)(F)F)ccc1NC(=O)c1cccc(I)c1C(=O)NC(C)(C)CS(C)(=O)=O | inactive | 
Cc1ccccc1OP(=O)(Oc1ccccc1C)Oc1ccccc1C | inactive | 
O=S1OC[C@@H]2[C@H](CO1)[C@]1(Cl)C(Cl)=C(Cl)[C@@]2(Cl)C1(Cl)Cl (some centres undefined) | inactive | 
CS(=O)(=O)c1ccc(C(=O)C2C(=O)CCCC2=O)c(Cl)c1COCC(F)(F)F | inactive | 
CC(C)[C@@H](Nc1ccc(C(F)(F)F)cc1Cl)C(=O)OC(C#N)c1cccc(Oc2ccccc2)c1 (some centres undefined) | inactive | 
CCOCn1c(-c2ccc(Cl)cc2)c(C#N)c(Br)c1C(F)(F)F |  | 36.6 µM (active)
CNC(=O)CSP(=O)(OC)OC | inactive | 
OC(Cc1ccccc1Cl)(Cn1[nH]cnc1=S)C1(Cl)CC1 (centres undefined) |  | 36 µM (active)
CC1(C)[C@H](C(=O)O[C@H](C#N)c2cccc(Oc3ccccc3)c2)[C@@H]1/C=C(\Cl)C(F)(F)F | inactive | 

Tested on: not listed separately
Experiment: IUF_NPC2b_neuronal_migration_120hr: Leibniz Research Institute for Environmental Medicine (IUF) 120-hour Neural Progenitor Cell Migration Assay for Neuron Migration (NPC2b) (AID 2284300)
Conditions: not given
How it was run: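 Primary human fetal cortex neural progenitor spheres (0.3 mm) plated on poly-D-lysine/laminin in N2 differentiation medium, exposed 120 h with half-medium refresh at day 3. TUBB3-stained neuron distance from sphere core, normalized to radial glia migration, versus DMSO.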

Compound | outcome | AC50
Cc1cc(C(F)(C(F)(F)F)C(F)(F)F)ccc1NC(=O)c1cccc(I)c1C(=O)NC(C)(C)CS(C)(=O)=O | inactive | 
Cc1ccccc1OP(=O)(Oc1ccccc1C)Oc1ccccc1C | inactive | 
O=S1OC[C@@H]2[C@H](CO1)[C@]1(Cl)C(Cl)=C(Cl)[C@@]2(Cl)C1(Cl)Cl (some centres undefined) | inactive | 
CS(=O)(=O)c1ccc(C(=O)C2C(=O)CCCC2=O)c(Cl)c1COCC(F)(F)F | inactive | 
CC(C)[C@@H](Nc1ccc(C(F)(F)F)cc1Cl)C(=O)OC(C#N)c1cccc(Oc2ccccc2)c1 (some centres undefined) | inactive | 
CCOCn1c(-c2ccc(Cl)cc2)c(C#N)c(Br)c1C(F)(F)F |  | 35.4 µM (active)
CNC(=O)CSP(=O)(OC)OC | inactive | 
OC(Cc1ccccc1Cl)(Cn1[nH]cnc1=S)C1(Cl)CC1 (centres undefined) | inactive | 
CC1(C)[C@H](C(=O)O[C@H](C#N)c2cccc(Oc3ccccc3)c2)[C@@H]1/C=C(\Cl)C(F)(F)F | inactive | 

Tested on: not listed separately
Experiment: IUF_NPC3_neuronal_differentiation_120hr: Leibniz Research Institute for Environmental Medicine (IUF) 120-hour Neuronal Differentiation Assay (NPC3) (AID 2284301)
Conditions: not given
How it was run: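 hNPC spheres, PDL/laminin, DMEM/F12 3:1 + 1% N2, 37C, 5% CO2; 7 concentrations + solvent control, 5 d exposure, half-change day 3. Fix 120 h; TUBB3/Hoechst ICC, CNN neuron calling; % neurons vs nuclei, DMSO-normalized.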

Compound | outcome | AC50
Cc1cc(C(F)(C(F)(F)F)C(F)(F)F)ccc1NC(=O)c1cccc(I)c1C(=O)NC(C)(C)CS(C)(=O)=O | inactive | 
Cc1ccccc1OP(=O)(Oc1ccccc1C)Oc1ccccc1C | inactive | 
O=S1OC[C@@H]2[C@H](CO1)[C@]1(Cl)C(Cl)=C(Cl)[C@@]2(Cl)C1(Cl)Cl (some centres undefined) | inactive | 
CS(=O)(=O)c1ccc(C(=O)C2C(=O)CCCC2=O)c(Cl)c1COCC(F)(F)F | inactive | 
CC(C)[C@@H](Nc1ccc(C(F)(F)F)cc1Cl)C(=O)OC(C#N)c1cccc(Oc2ccccc2)c1 (some centres undefined) |  | 1.92 µM (active)
CCOCn1c(-c2ccc(Cl)cc2)c(C#N)c(Br)c1C(F)(F)F |  | 5.42 µM (active)
CNC(=O)CSP(=O)(OC)OC | inactive | 
OC(Cc1ccccc1Cl)(Cn1[nH]cnc1=S)C1(Cl)CC1 (centres undefined) |  | 17.5 µM (active)
CC1(C)[C@H](C(=O)O[C@H](C#N)c2cccc(Oc3ccccc3)c2)[C@@H]1/C=C(\Cl)C(F)(F)F | inactive | 
